Measured values taken from the supplement of paper PMC8728848.
Many of the other results were omitted from the sample, so the strongest signals are more common in it than they were.

What was measured:
Experiment in all cases: glycan array binding signal (z-score within array); higher = stronger binding
Conditions in all cases: glycan notation: IUPAC condensed, linker removed
[1] = biological target: Fuc(a1-2)Gal(b1-4)GlcNAc6S
Summary of the method: (§1)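 Negative Z-scores can be read as non-binding. The Z-score is calculated within each array and then averaged across arrays of one protein sequence at different concentrations or buffers and across linkers. Arrays, 3228 in all, were curated from the Consortium for Functional Glycomics database and kept only where the protein sequence was available.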

[2] = biological target: Fuc(a1-2)Gal(b1-4)[Fuc(a1-3)]GalNAc(b1-3)Gal(b1-4)[Fuc(a1-3)]GlcNAc(b1-3)Gal(b1-4)[Fuc(a1-3)]GalNAc
Summary of the method: as §1

[3] = biological target: Fuc(a1-2)[GalNAc(a1-3)]Gal(b1-4)GlcNAc
Summary of the method: as §1

[4] = biological target: Gal(a1-3)Gal(b1-4)GlcNAc
Summary of the method: as §1

[5] = biological target: Gal(b1-4)GalNAc(b1-3)[Fuc(a1-2)]Gal(b1-4)GlcNAc
Summary of the method: as §1

[6] = biological target: Gal(b1-4)GlcNAc(b1-6)GalNAc
Summary of the method: as §1

[7] = biological target: Gal3S(b1-4)GlcNAc
Summary of the method: as §1

[8] = biological target: Gal3S(b1-4)GlcNAc6S
Summary of the method: as §1

[9] = biological target: Gal4S(b1-4)GlcNAc
Summary of the method: as §1

[10] = biological target: GlcNAc(b1-3)[GlcNAc(b1-6)]GlcNAc
Summary of the method: as §1

[11] = biological target: Man(a1-2)Man(a1-2)Man(a1-6)[Man(a1-3)]Man
Summary of the method: as §1

[12] = biological target: Neu5Ac(a2-3)Gal
Summary of the method: as §1

[13] = biological target: Neu5Ac(a2-3)Gal(b1-4)GlcNAc6S
Summary of the method: as §1

[14] = biological target: Neu5Ac(a2-3)Gal(b1-4)[Fuc(a1-3)]GlcNAc6S
Summary of the method: as §1

[15] = biological target: Neu5Ac(a2-8)Neu5Ac(a2-8)Neu5Ac(a2-3)Gal(b1-4)Glc
Summary of the method: as §1

[16] = biological target: Neu5Ac9Ac(a2-6)Gal(b1-4)GlcNAc
Summary of the method: as §1

[17] = biological target: Fuc(a1-2)Gal(b1-4)[Fuc(a1-3)]GlcNAc
Summary of the method: as §1

[18] = biological target: Fuc(a1-2)[Gal(a1-4)]Gal(b1-4)GalNAc
Summary of the method: as §1

[19] = biological target: Gal(a1-2)Gal
Summary of the method: as §1

[20] = biological target: Gal(a1-3)Gal(b1-3)GlcNAc
Summary of the method: as §1

[21] = biological target: Gal(a1-4)GlcNAc
Summary of the method: as §1

[22] = biological target: Gal(b1-3)[Neu5Ac(a2-6)]GlcNAc
Summary of the method: as §1

[23] = biological target: Gal(b1-4)GlcNAc(b1-2)Man(a1-3)[Gal(b1-4)GlcNAc(b1-2)Man(a1-6)]Man(b1-4)GlcNAc(b1-4)GlcNAc
Summary of the method: as §1

[24] = biological target: Gal(b1-4)GlcNAc(b1-6)[Gal(b1-3)]GalNAc
Summary of the method: as §1

[25] = biological target: Gal3S6S(b1-4)GlcNAc
Summary of the method: as §1

[26] = biological target: Gal3S6S(b1-4)GlcNAc6S
Summary of the method: as §1

[27] = biological target: Gal4S6S(b1-4)GlcNAc
Summary of the method: as §1

[28] = biological target: Gal6S(b1-4)Glc
Summary of the method: as §1

[29] = biological target: Man(a1-2)Man(a1-3)[Man(a1-6)]Man(a1-6)[Man(a1-2)Man(a1-3)]Man(b1-4)GlcNAc(b1-4)GlcNAc
Summary of the method: as §1

[30] = biological target: Neu5Ac(a2-3)Gal(b1-3)[Fuc(a1-4)]GlcNAc
Summary of the method: as §1

[31] = biological target: Neu5Ac(a2-3)Gal(b1-4)Glc
Summary of the method: as §1

[32] = biological target: Neu5Ac(a2-6)Gal(b1-4)GlcNAc(b1-3)Gal(b1-4)GlcNAc
Summary of the method: as §1

[33] = biological target: Neu5Ac(a2-8)Neu5Ac(a2-3)Gal(b1-4)Glc
Summary of the method: as §1

[34] = biological target: Neu5Gc(a2-3)Gal(b1-3)GlcNAc
Summary of the method: as §1

B1: STA (Solanum tuberosum) (protein)
chain: NASAPLPYPQCGLKKGGGKCIKTGECCSIWGWCGTTSDYCAPGYCQKQCPGPYPQGRCGWQANGKSCPTGTGQCCSNAGWCGTTSDYCAPNNCQSQCKLPPPPPSPPPPPPSPPPPSPPPPPPSPPPPSPSPPPPPPSPPPPSPPPPSPPPPSPPPPPSPSPPPPPPSPPPPPPPLPYPQCGMKKGGGKCIKTGECCSIWGWCGTTSKYCSPGYCQMQCPDPYPEGRCGWQANGKSCPTGTGQCCSNAGWCGTTSAYCAPVNCQAQCNTTTLTSPIKNRMRGIESFMLNVV
- glycan array binding signal (z-score) [1]: 0.551
- glycan array binding signal (z-score) [2]: -0.504
- glycan array binding signal (z-score) [3]: 2.86
- glycan array binding signal (z-score) [4]: 3.27
- glycan array binding signal (z-score) [5]: 0.033
- glycan array binding signal (z-score) [6]: 2.69
- glycan array binding signal (z-score) [7]: 2.55
- glycan array binding signal (z-score) [8]: 2.58
- glycan array binding signal (z-score) [9]: 3.08
- glycan array binding signal (z-score) [10]: -0.269
- glycan array binding signal (z-score) [11]: -0.506
- glycan array binding signal (z-score) [12]: -0.507
- glycan array binding signal (z-score) [13]: 3.23
- glycan array binding signal (z-score) [14]: -0.49
- glycan array binding signal (z-score) [15]: -0.5
- glycan array binding signal (z-score) [16]: -0.498

B2: Siglec 6 (Homo sapiens), O43699 (protein)
chain: MLPLLLPLLWAGALAQERRFQLEGPESLTVQEGLCVLVPCRLPTTLPASYYGYGYWFLEGADVPVATNDPDEEVQEETRGRFHLLWDPRRKNCSLSIRDARRRDNAAYFFRLKSKWMKYGYTSSKLSVRVMALTHRPNISIPGTLESGHPSNLTCSVPWVCEQGTPPIFSWMSAAPTSLGPRTTQSSVLTITPRPQDHSTNLTCQVTFPGAGVTMERTIQLNVSYAPQKVAISIFQGNSAAFKILQNTSSLPVLEGQALRLLCDADGNPPAHLSWFQGFPALNATPISNTGVLELPQVGSAEEGDFTCRAQHPLGSLQISLSLFVHWKPEGRAGGVLGAVWGASITTLVFLCVCFIFRVKTRRKKAAQPVQNTDDVNPVMVSGSRGHQHQFQTGIVSDHPAEAGPISEDEQELHYAVLHFHKVQPQEPKVTDTEYSEIKIHK
- glycan array binding signal (z-score) [17]: -0.259
- glycan array binding signal (z-score) [18]: 1.21
- glycan array binding signal (z-score) [19]: -0.328
- glycan array binding signal (z-score) [20]: -0.366
- glycan array binding signal (z-score) [21]: -0.074
- glycan array binding signal (z-score) [22]: -0.381
- glycan array binding signal (z-score) [23]: -0.29
- glycan array binding signal (z-score) [24]: -0.521
- glycan array binding signal (z-score) [8]: 3.66
- glycan array binding signal (z-score) [25]: 5.12
- glycan array binding signal (z-score) [26]: 6.44
- glycan array binding signal (z-score) [27]: 3
- glycan array binding signal (z-score) [28]: 0.086
- glycan array binding signal (z-score) [29]: -0.209
- glycan array binding signal (z-score) [30]: -0.566
- glycan array binding signal (z-score) [31]: -0.332
- glycan array binding signal (z-score) [32]: -0.476
- glycan array binding signal (z-score) [33]: -0.16
- glycan array binding signal (z-score) [16]: -0.211
- glycan array binding signal (z-score) [34]: -0.386
